Inconclusive results are not listed. A number with no mark means an inactive call. Calls of active or inactive are those of the source. The call rests on the fitted dose curve; in most records, active means well fitted activation curve with a large enough effect in the repeat runs; inconclusive means weak or mixed curves, or effect the other way; inactive means no such curve, though single readings can be large or run the other way.

Data on 40 molecules can be found in PubChem BioAssay (Tox21).
On the % scale 0 is the no-effect control and ±100 the full control effect; potency means the concentration at half of the fitted maximal effect.

The nature of the test: qHTS assay to identify small molecule agonists of the estrogen related receptor signaling pathway with the pleiotropic PPARgamma coactivator (PGC) from Tox21 10K library (AID 1224842). Further: nearly all actives have a fitted effect of over 15% in size. Particulars: PGC/ERR reporter cell line, luciferase ONE-Glo, 18 h; series mostly up to 92.4 µM; activation: at the top concentration. The text has this: National Center for Advancing Translational Sciences [NCATS] NIH Chemical Genomics Center [NCGC] U.S. Environmental Protection Agency [EPA] National Institutes of Environmental Health Sciences [NIEHS] National Toxicology Program [NTP] Assay overview: Estrogen related receptors (ERRs), the first orphan nuclear receptors discovered, play an important role in the control of cellular energy metabolism. ERRs are required for high-energy production in response to the environmental challenges. The pleiotropic PPARgamma coactivator (PGC) is a major partner of ERR and a key regulator in energy homeostasis. Together they have been implicated in the etiology of metabolic disorders such as Type 2 diabetes and metabolic syndrome. ERR-alpha was also identified as an adverse marker for breast cancer progression; ERR-alpha-positive tumors have a poor prognosis. To screen and to identify environmental compounds that perturb the PGC/ERR signaling pathways could provide valuable information for potential therapeutic or preventive measures in the treatment of metabolic disease. For identifying PGC/ERR agonists, PGC/ERR cell line (provided by NTP) has been used to screen Tox21 10K library.
Assay Protocol Summary: The PGC/ERR cells were dispensed at 2,000 cells/5 ul/well in 1536-well white plates using a Multidrop dispenser. After the assay plates were incubated at a 37 C/5% CO2 incubator for 6 hours, 23 nL of compounds dissolved in DMSO, positive and negative controls or DMSO only was transferred to the assay plate by a pin tool. The plates were incubated at 37 C for 18 hours. 4 ul/well of One-Glo reagent was added into the assay plates using a Flying Reagent Dispenser. After 30-minute incubation at room temperature, the luminescence intensity in the plates was measured using a ViewLux plate reader.
(In general: In qHTS, concentration-response curves come from the screen itself.)
Regarding `CC(C)c1cccc(O)c1`, the “activation” value was 0.566%.

For `O=[N+]([O-])c1ccc(Oc2ccc([N+](=O)[O-])cc2)cc1`, the “activation” value was 2.15%.

In the case of `CCO[Si](CCCN=C=O)(OCC)OCC`, the “activation” value is -1.64%.

As for `C=C(C)C1CC=C(C)C(O)C1` (stereo not given), the “activation” value was 1.31%.

Turning to `CC1(C)SC(C)(C)SC(C)(C)S1`, the “activation” value is -2.27%.

As to `Cc1ncc(CSSCc2cnc(C)c(O)c2CO)c(CO)c1O`, the “activation” value was 0.628% [at 42.5 µM].

Consider `C1COCCO1`, for which the “activation” value is 0.68%.

For the molecule `CC(C)c1cccc(C(C)C)c1N`, the “activation” value was -0.0967%.

As for `CN(C)N=Nc1ccccc1`, the “activation” value is 3.59%.

For `Cc1onc(-c2ccccc2)c1-c1ccc(S(N)(=O)=O)cc1`, the “activation” value was -15.2% [at 42.5 µM].

As to `CO`, the “activation” value is 0.458%.

On to `CCCCCC[C@@H](CCC)C(=O)O`, for which the “activation” value is -5.64% [at 42.5 µM].

For the molecule `CCCOCC(C)OCC(C)O` (stereo not given), the “activation” value is 3.2%.

For the molecule `O=S(=O)(O)c1ccccc1O`, the “activation” value is -0.126%.

Consider `CN(C)C(=O)C(CCN1CCC(O)(c2ccc(Cl)cc2)CC1)(c1ccccc1)c1ccccc1`, for which the “activation” value is -0.805% [at 42.5 µM].

As to `CC12CCC(CC1=O)C2(C)C` (stereo not given), the “activation” value was 2.01%.

`Cc1ccccc1Br`: the “activation” value was 0.0125%.

In the case of `CC1CCN(CCCC(=O)c2ccc(F)cc2)CC1`, the “activation” value is 3.58% [at 42.5 µM].

Consider `COc1cc(CCC(C)=O)ccc1O`, for which the “activation” value is 3.28%.

In the case of `NC(=O)c1c(Cl)cccc1Cl`, the “activation” value is -3.13%.

In the case of `c1ccc(SCCSc2ccccc2)cc1`, the Potency is 5.4 µM (active).

With `CN(C)C(=O)Nc1ccccc1`, the “activation” value is 4.48%.

Turning to `N#CC1(O)CCCCC1`, the “activation” value is 1.61%.

For `C[C@H]1O[C@@H](n2cc(F)c(=O)[nH]c2=O)[C@H](O)[C@@H]1O`, the “activation” value was 0.827% [at 42.5 µM].

Turning to `Cc1nc(-c2ccc(OCC(C)C)c(C#N)c2)sc1C(=O)O`, the Potency is 0.668 µM (active).

`C1CCCCCCCCCCC1`: the activation is 0.749% [at 19 µM].

As to `CCC(C)OC(=O)N1CCCCC1CCO` (stereo not given), the “activation” value is -2.92%.

As to `Oc1ccc2c(c1)OC[C@@H](N1CCC(O)(c3ccc(F)cc3)CC1)[C@H]2O`, the Potency was 4.73 µM (active).

Regarding `NCCNC(=O)c1ccc(Cl)cn1`, the “activation” value was -2.51% [at 42.5 µM].

Turning to `CCC(C(=O)NC(N)=O)c1ccccc1` (stereo not given), the “activation” value was -3.53%.

As for `CCCC(C)C(=O)O` (stereo not given), the “activation” value is -21.9%.

In the case of `CC(C)(O)c1ccccc1`, the “activation” value was 3.64%.

Take `CN1[C@@H]2CC[C@H]1CC(NC(=O)n1c(=O)[nH]c3ccccc31)C2` (stereo not given in full): the “activation” value is -3.41% [at 42.5 µM].

For `CCC(=O)/C=C/c1ccc(OC)cc1`, the “activation” value is -4.41%.

Consider `C1=C\CC/C=C\CC/C=C\CC/1`, for which the “activation” value was -4.52%.

Turning to `CC(C)(C)C(=O)/C=C/c1ccc(Cl)cc1`, the “activation” value was 4.81%.

Take `CCCCC1CCCCC(=O)O1` (stereo not given): the “activation” value is 2.25%.

For `COc1cccc(Br)c1`, the “activation” value was 0.924%.

`CCOC(=O)Cn1c(=O)sc2cccc(Cl)c21`: the “activation” value is -3.48%.

On to `COC(=O)[C@H]1[C@H]2C[C@@H]3c4[nH]c5cc(OC)ccc5c4CCN3C[C@H]2C[C@@H](OC(=O)COc2ccc(OC)cc2)[C@@H]1OC`, for which the “activation” value was -8.59% [at 42.5 µM].
